# Reference: PubChem BioAssay AID602254 (Broad Institute, 2012)
# The campaign covered roughly 1,000 compounds. Fewer than 10 were called active.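 Rule for the calls: active = fitted half-maximal concentration no higher than twice the top valid tested dose, with signal falling; inconclusive = flat curve with 30 to 70% inhibition, or poor fit; inactive = the rest.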 These entries were drawn from the full list. Entries with a potency or affinity are not part of this list.
# Molecular target: Golgi-associated PDZ and coiled-coil motif-containing protein (Homo sapiens) (UniProt Q9HD26)
# Experiment: CAL PDZ domain peptide-binding inhibitors, dose response, biochemical, fluorescence polarization, untagged CAL PDZ, cherry-pick, set 2 (AID 602254);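 note: 0% = DMSO neutral control and -100% = unlabeled peptide PRC23 positive control; more negative means stronger blocking of peptide binding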
# Conditions: Purified CAL PDZ, TMR peptide fluorescence polarization; series mostly up to 60 µM; activity change, negative = inhibition: at the top concentration
row,Compound,"activity change, negative = inhibition"
1,C=CCNC(=S)NNC(=O)c1ccc(C)c(Cl)c1,0.039% (inactive)
2,Cc1ccc(S(=O)(=O)c2nc(NN(C)C)sc2Cl)cc1,-1.6% (inactive)
3,CC(=O)c1cccc(CN2CCN(CC=C(C)C)C(CCO)C2)c1 (stereo unspecified),-0.044% (inactive)
4,CC1CCN(C(=O)CNC(=O)c2ccc(Cl)cc2Cl)CC1,-2.7% (inactive)
5,CCn1nnc(NC(=O)Cc2ccc(Cl)cc2)n1,-0.719% (inactive)
6,O=C(Nc1cccc(-n2cnnn2)c1)c1ccc(OC(F)(F)F)cc1,2.59% (inactive)
7,O=C(c1cc(COc2ccccc2)on1)N1CCCC(CN2CCOCC2)C1 (stereo unspecified),2.19% (inactive)
8,CC(C)(C)n1ncc2c(=O)n(Cc3ccc(Cl)c(Cl)c3)cnc21,-3.02% (inactive)
9,CSc1ccccc1OCc1cc(C(=O)N2CCN(c3ccccc3)CC2C)no1 (stereo unspecified),-4.89% (inactive)
10,COc1cc(C(=O)NNC(=O)c2ccc3c(c2)OCCO3)cc(OC)c1OC,3.06% (inactive)
11,COc1cc(S(=O)(=O)Nc2ccc(C(=O)NCC(=O)O)cc2)ccc1NC(C)=O,-0.599% (inactive)
12,O=C(N/N=C/c1cccnc1)c1[nH]ncc1Br,-2.47% (inactive)
13,CCOC(=O)c1ccc(NC(=O)C2CCCO2)cc1 (stereo unspecified),5.12% (inactive)
14,CC(=O)c1cccc(NC(=O)CCNC(=O)c2cccc(C)c2)c1,-1.3% (inactive)
15,COc1cc(OC)c(C(=O)NCc2ccc3c(c2)OCO3)cc1OC,1.28% (inactive)
16,CC1CC(C)CN(C(=O)CCn2c(=O)oc3ccccc32)C1 (stereo unspecified),2.08% (inactive)

row,Compound,"activity change, negative = inhibition"
1,Cc1ccc(CNS(=O)(=O)c2ccc(C(F)(F)F)cc2)n1C,-2.84% (inactive)
2,Cc1ccc2nc(N3CCN(Cc4nnnn4C4CCCC4)CC3)c(C#N)cc2c1,2.55% (inactive)
3,Cc1ccc(Cn2c(=O)n(CCC(=O)NCc3ccc4c(c3)OCO4)c(=O)c3ccccc32)cc1,-1.22% (inactive)
4,Cc1ccc2c(c1)N(CC(=O)Nc1ccccc1F)C(=O)CO2,0.409% (inactive)
5,CC(C)(C)OC(=O)N1CCC(NC(=O)c2[nH]cnc2C(=O)Nc2cccc(Cl)c2)CC1,0.132% (inactive)
6,COC(=O)c1ccc(OCC(O)CN2CCc3cc(OC)c(OC)cc3C2c2ccccc2)cc1 (stereo unspecified),2.58% (inactive)
7,COc1ccccc1OCC(O)Cn1nc(C)cc1C (stereo unspecified),0.574% (inactive)
8,O=C(O)c1ccccc1CSc1nnnn1-c1ccccc1,0.49% (inactive)
9,CC(C)c1ccc(NC2CCCN(C(=O)c3ccnn3C)C2)cc1 (stereo unspecified),-3.14% (inactive)
10,c1ccc(-c2ccccc2OCCOCCN2CCc3ccccc3C2)cc1,-1.05% (inactive)
11,CCOc1ccccc1C(=O)NCC(=O)OCc1csc(CC(=O)Nc2ccc(C)cc2)n1,-1.29% (inactive)
12,CCCn1nnc(NC(=O)c2ccc3c(c2)OCO3)n1,2.04% (inactive)
13,CC(=O)n1nc(-c2ccccc2)nc1NCc1cccs1,1.06% (inactive)
14,C/C(=N\OC(=O)c1cccc(C(F)(F)F)c1)c1sc(-c2ccccc2)nc1C,-4.29% (inactive)
15,COc1ccccc1-c1c(C)nn2c(N)c(-c3ccccc3)cnc12,-0.491% (inactive)
